PubChem BioAssay (EPA / NIEHS)
Activity calls are given as the source filed them. Rule for the calls: active = hit-call score of the fitted dose curve at least 0.9, where 1 is the maximum; inactive = score below 0.9.

What was measured:
[1] = read-out: Interferon-gamma inducible Protein 10 (IP10), CXCL10 (gene 3627); assay: BSK_BE3C_IP10: BioMAP Diversity Plus: BE3C Assay for Interferon-gamma inducible Protein 10 (IP10) Biomarker Activity (AID 2283034); details: primary human bronchial epithelial cells; actives raise or lower the signal
Summary of the method: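 IP-10 quantified by ELISA serves as the endpoint. Cells: primary human bronchial epithelium, read 24 h after compound addition. Activity is derived by bidirectional fitting with DMSO as negative control.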

[2] = read-out: Monokine induced gamma interferon (MIG), CXCL9 (gene 4283); assay: BSK_BE3C_MIG: BioMAP Diversity Plus: BE3C Assay for Monokine induced gamma interferon (MIG) Biomarker Activity (AID 2283035); details: primary human bronchial epithelial cells; actives raise or lower the signal;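 note: MIG protein measured by ELISA in BE3C cultures after 24 h of dosing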
Summary of the method: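 hu bronchial epithelial 1° cells, 24 h cpd; MIG by ELISA; bidirectional fit, DMSO = baseline.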

[3] = read-out: Transforming growth factor beta 1 (TGFb1), TGFB1 (gene 7040); assay: BSK_BE3C_TGFb1: BioMAP Diversity Plus: BE3C Assay for Transforming growth factor beta 1 (TGFb1) Biomarker Activity (AID 2283036;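 note: TGF-b1 protein level measured by ELISA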); details: primary human bronchial epithelial cells; actives raise or lower the signal
Summary of the method: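 Bronchial epithelial primary cells are treated with test chemical, then TGF-b1 is quantified by ELISA after 24 hours. Values derive from bidirectional fitting against DMSO, with cytotoxicity checked by SRB staining in parallel cultures.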

[4] = read-out: Plasminogen activator inhibitor-1 (PAI1), SERPINE1 (gene 5054); assay: BSK_BE3C_PAI1: BioMAP Diversity Plus: BE3C Assay for Plasminogen activator inhibitor-1 (PAI1) Biomarker Activity (AID 2283037); details: primary human bronchial epithelial cells; actives raise or lower the signal
Summary of the method: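 Values derive from bidirectional fitting against DMSO baseline of PAI-1 levels, measured by ELISA in human bronchial epithelial cells 24 h after compound addition.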

[5] = read-out: urokinase plasminogen activator (uPA), PLAU (gene 5328); assay: BSK_BE3C_uPA: BioMAP Diversity Plus: BE3C Assay for urokinase plasminogen activator (uPA) Biomarker Activity (AID 2283038); details: primary human bronchial epithelial cells; actives raise or lower the signal;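 note: uPA protein level quantified by ELISA in cell cultures; uPA read one day after compound addition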
Summary of the method: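 Measured by ELISA: uPA from human primary bronchial epithelial cells 24 h after chemical treatment. Values derive from bidirectional curve fitting with DMSO serving as negative control. Total protein by SRB staining in parallel wells flagged overt cytotoxicity.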

[6] = read-out: Urokinase-type plasminogen activator receptor (uPAR), PLAUR (gene 5329); assay: BSK_BE3C_uPAR: BioMAP Diversity Plus: BE3C Assay for Urokinase-type plasminogen activator receptor (uPAR) Biomarker Activity (AID 2283039); details: primary human bronchial epithelial cells; actives raise or lower the signal;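 note: uPAR protein level measured by ELISA on the cells; cells exposed to compound for one day before measurement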
Summary of the method: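 Steps: dose human primary bronchial epithelial cells, incubate 24 h, measure uPAR by ELISA, then fit gain- or loss-of-signal response bidirectionally relative to DMSO.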

[7] = read-out: Interleukin-6 (IL6), IL6 (gene 3569); assay: BSK_CASM3C_IL6: BioMAP Diversity Plus: CASM3C Assay for Interleukin-6 (IL6) Biomarker Activity for (AID 2283040); details: primary human coronary artery smooth muscle cells; actives raise or lower the signal
[8] = read-out: Tissue plasminogen activator (tPA), PLAT (gene 5327); assay: BSK_BE3C_tPA: BioMAP Diversity Plus: BE3C Assay for Tissue plasminogen activator (tPA) Biomarker Activity (AID 2283041); details: primary human bronchial epithelial cells; actives raise or lower the signal;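 note: tPA level quantified by ELISA one day after compound addition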
Summary of the method: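 Gain- or loss-of-signal in tPA, measured by ELISA, derived by bidirectional fitting against DMSO. Cells: human primary bronchial epithelial; read at 24 h after chemical dosing.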

[9] = read-out: Interleukin-8 (IL8), CXCL8 (gene 3576); assay: BSK_CASM3C_IL8: BioMAP Diversity Plus: CASM3C Assay for Interleukin-8 (IL8) Biomarker Activity (AID 2283042); details: primary human coronary artery smooth muscle cells; actives raise or lower the signal;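 note: IL-8 protein level quantified by ELISA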
[10] = read-out: Human Leukocyte Antigen - DR isotype (HLADR), HLA-DRA (gene 3122); assay: BSK_CASM3C_HLADR: BioMAP Diversity Plus: CASM3C Assay for Human Leukocyte Antigen - DR isotype (HLADR) Biomarker Activity (AID 2283043); details: primary human coronary artery smooth muscle cells; actives raise or lower the signal;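 note: cell-surface HLA-DR protein level quantified by ELISA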
[11] = read-out: Macrophage colony-stimulating factor (MCSF), CSF1 (gene 1435); assay: BSK_CASM3C_MCSF: BioMAP Diversity Plus: CASM3C Assay for Macrophage colony-stimulating factor (MCSF) Biomarker Activity (AID 2283044); details: primary human coronary artery smooth muscle cells; actives raise or lower the signal;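 note: M-CSF protein amount quantified by ELISA after 24 h exposure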
[12] = read-out: Low-density lipoprotein receptor (LDLR), LDLR (gene 3949); assay: BSK_CASM3C_LDLR: BioMAP Diversity Plus: CASM3C Assay for Low-density lipoprotein receptor (LDLR) Biomarker Activity (AID 2283045); details: primary human coronary artery smooth muscle cells; actives raise or lower the signal;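 note: LDLR protein level on the cell surface quantified by ELISA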
[13] = read-out: Monocyte Chemoattractant Protein-1 (MCP1), CCL2 (gene 6347); assay: BSK_CASM3C_MCP1: BioMAP Diversity Plus: CASM3C Assay for Monocyte Chemoattractant Protein-1 (MCP1) Biomarker Activity (AID 2283046); details: primary human coronary artery smooth muscle cells; actives raise or lower the signal;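 note: MCP-1 level quantified by ELISA 24 h after dosing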
[14] = BSK_CASM3C_Proliferation: Cell Proliferation Assessment in the BioMAP Diversity Plus: CASM3C Assay (AID 2283047); details: primary human coronary artery smooth muscle cells;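 note: sulforhodamine B total protein stain as relative cell number at 560 nm; sub-confluent cells exposed 48 h before staining; fitted both ways against DMSO so gain or loss of cell number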
[15] = read-out: Monokine induced gamma interferon (MIG), CXCL9 (gene 4283); assay: BSK_CASM3C_MIG: BioMAP Diversity Plus: CASM3C Assay for Monokine induced gamma interferon (MIG) Biomarker Activity (AID 2283048); details: primary human coronary artery smooth muscle cells; actives raise or lower the signal;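 note: MIG protein level measured by ELISA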
[16] = read-out: serum amyloid A (SAA), SAA1 (gene 6288); assay: BSK_CASM3C_SAA: BioMAP Diversity Plus: CASM3C Assay for serum amyloid A (SAA) Biomarker Activity (AID 2283049); details: primary human coronary artery smooth muscle cells; actives raise or lower the signal;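 note: SAA protein level quantified by ELISA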
[17] = BSK_CASM3C_SRB: Viability Assessment in the BioMAP Diversity Plus: CASM3C Assay (AID 2283050); details: primary human coronary artery smooth muscle cells;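 note: total protein by SRB staining as cytotoxicity measure in parallel cultures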
[18] = read-out: Thrombomodulin, THBD (gene 7056); assay: BSK_CASM3C_Thrombomodulin: BioMAP Diversity Plus: CASM3C Assay for Thrombomodulin Biomarker Activity (AID 2283051); details: primary human coronary artery smooth muscle cells; actives raise or lower the signal;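 note: thrombomodulin protein level measured by ELISA 24 h after dosing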
[19] = read-out: Tissue Factor, F3 (gene 2152); assay: BSK_CASM3C_TissueFactor: BioMAP Diversity Plus: CASM3C Assay for Tissue Factor Biomarker Activity (AID 2283052); details: primary human coronary artery smooth muscle cells; actives raise or lower the signal;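 note: cell surface tissue factor protein level read by ELISA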
[20] = read-out: Interferon-gamma inducible Protein 10 (IP10), CXCL10 (gene 3627); assay: BSK_hDFCGF_IP10: BioMAP Diversity Plus: hDFCGF Assay for Interferon-gamma inducible Protein 10 (IP10) Biomarker Activity (AID 2283053); details: primary human foreskin fibroblasts; actives raise or lower the signal
Summary of the method: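 Cells: human dermal foreskin fibroblasts. Exposure: 24 h post-dosing. Detection: IP-10 ELISA, with values expressed against DMSO controls and fitted in both directions.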

CCCCC(CC)COC(=O)c1c(Br)c(Br)c(Br)c(Br)c1C(=O)OCC(CC)CCCC (stereo not given)
outcome [1]: inactive | outcome [2]: inactive | outcome [3]: inactive | outcome [4]: inactive | outcome [5]: inactive | outcome [6]: inactive | outcome [7]: inactive | outcome [8]: inactive | outcome [9]: inactive | outcome [10]: inactive | outcome [11]: inactive | outcome [12]: inactive | outcome [13]: inactive | outcome [14]: inactive | outcome [15]: inactive | AC50 [16]: 14.7 µM (active) | outcome [17]: inactive | outcome [18]: inactive | outcome [19]: inactive | outcome [20]: inactive

CCCCc1ccccc1
outcome [1]: inactive | outcome [2]: inactive | outcome [3]: inactive | outcome [4]: inactive | outcome [5]: inactive | outcome [6]: inactive | outcome [7]: inactive | outcome [8]: inactive | outcome [9]: inactive | outcome [10]: inactive | outcome [11]: inactive | outcome [12]: inactive | outcome [13]: inactive | outcome [14]: inactive | outcome [15]: inactive | outcome [16]: inactive | outcome [17]: inactive | outcome [18]: inactive | outcome [19]: inactive | outcome [20]: inactive

O=S1(=O)OCC2C(CO1)C1(Cl)C(Cl)=C(Cl)C2(Cl)C1(Cl)Cl (stereo not given)
outcome [1]: inactive | outcome [2]: inactive | outcome [3]: inactive | outcome [4]: inactive | outcome [5]: inactive | outcome [6]: inactive | outcome [7]: inactive | outcome [8]: inactive | outcome [9]: inactive | AC50 [10]: 32.7 µM (active) | AC50 [11]: 7.85 µM (active) | outcome [12]: inactive | outcome [13]: inactive | AC50 [14]: 20 µM (active) | outcome [15]: inactive | AC50 [16]: 23.2 µM (active) | outcome [17]: inactive | AC50 [18]: 20 µM (active) | AC50 [19]: 20.9 µM (active) | outcome [20]: inactive

CCCCN(CCCC)N=O
outcome [1]: inactive | outcome [2]: inactive | outcome [3]: inactive | outcome [4]: inactive | outcome [5]: inactive | outcome [6]: inactive | outcome [7]: inactive | outcome [8]: inactive | outcome [9]: inactive | outcome [10]: inactive | outcome [11]: inactive | outcome [12]: inactive | outcome [13]: inactive | outcome [14]: inactive | outcome [15]: inactive | outcome [16]: inactive | outcome [17]: inactive | outcome [18]: inactive | outcome [19]: inactive | outcome [20]: inactive

CSC(C)(C)C=NO
outcome [1]: inactive | outcome [2]: inactive | outcome [3]: inactive | outcome [4]: inactive | outcome [5]: inactive | outcome [6]: inactive | outcome [7]: inactive | outcome [8]: inactive | outcome [9]: inactive | outcome [10]: inactive | outcome [11]: inactive | outcome [12]: inactive | outcome [13]: inactive | outcome [14]: inactive | outcome [15]: inactive | outcome [16]: inactive | outcome [17]: inactive | outcome [18]: inactive | outcome [19]: inactive | outcome [20]: inactive

Nc1ccc([N+](=O)[O-])cc1Cl
outcome [1]: inactive | outcome [2]: inactive | outcome [3]: inactive | outcome [4]: inactive | outcome [5]: inactive | outcome [6]: inactive | outcome [7]: inactive | outcome [8]: inactive | outcome [9]: inactive | outcome [10]: inactive | outcome [11]: inactive | outcome [12]: inactive | outcome [13]: inactive | outcome [14]: inactive | outcome [15]: inactive | outcome [16]: inactive | outcome [17]: inactive | outcome [18]: inactive | outcome [19]: inactive | outcome [20]: inactive

c1cc2c3c(cccc3c1)CC2
outcome [1]: inactive | outcome [2]: inactive | outcome [3]: inactive | outcome [4]: inactive | outcome [5]: inactive | outcome [6]: inactive | outcome [7]: inactive | outcome [8]: inactive | outcome [9]: inactive | outcome [10]: inactive | outcome [11]: inactive | outcome [12]: inactive | outcome [13]: inactive | outcome [14]: inactive | outcome [15]: inactive | outcome [16]: inactive | outcome [17]: inactive | outcome [18]: inactive | outcome [19]: inactive | outcome [20]: inactive
